Screening results: PubChem BioAssay, several laboratories
PABP1 MLLE inh = inhibitors of microRNA-mediated deadenylation, human PABP1 MLLE binding. inhibition, % at 20 µM. AID 588489. GST-MLLE / FITC-PAM2 fluorescence polarization. P11940. 360,000 compounds, 0.36% hits; in the data active = inhibition above about 35%, passing the limit was not always enough
EBV gp42 inh = inhibitors of Epstein-Barr virus glycoprotein 42; AID 1085; inhibition, % (tested at 21.74 µM); Fluorescence polarization binding assay, mP read-out; Q1HVG2; 220,000 compounds, 0.42% hits; in the data active = inhibition above about 50%
Target sequence (Q1HVG2 whole entry, looked up): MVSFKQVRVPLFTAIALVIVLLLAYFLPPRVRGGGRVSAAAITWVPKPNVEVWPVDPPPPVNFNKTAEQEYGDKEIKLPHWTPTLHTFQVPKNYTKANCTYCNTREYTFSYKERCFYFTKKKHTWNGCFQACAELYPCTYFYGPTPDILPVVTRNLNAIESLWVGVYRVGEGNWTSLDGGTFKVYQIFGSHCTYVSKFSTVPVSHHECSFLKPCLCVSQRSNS
eIF4H FP inh = inhibitors of RNA binding by human eIF4H. AID 2012. Q15056. eIF4H fluorescence polarization binding assay. 290,000 compounds, 0.94% hits. inhibition, % at 35 µM;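 note: calls also rest on retests at 20 µM and on dose response follow-up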
PABP FP inh = PABP-poly(A) binding inhibition; P11940; PABP-poly(A) RNA binding, fluorescence polarization; calls only at 35 µM; 290,000 compounds, 1% hits; AID 2014;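 note: calls also rest on retests at 20 µM and on dose response follow-up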
eIF4E-4G inh = inhibitors of eIF4E and eIF4G interaction in translation initiation. 220,000 compounds, 0.37% hits. inhibition, % at 21.7 µM. AID 782. TR-FRET eIF4E-eIF4GI(517-606) binding, 2 h;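 active = inhibition above about 30%, limit read from the data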
Of the large screens only hits and unclear results are named; the others gave an inactive call; [ ] = dose if it differs, or a comment. A selection: hits, their analogues and other compounds. The true share with any hit is near 1.7%. Unless noted, the rule behind the calls is not given here.

CN1CCc2c(sc3c2C(=O)NC(c2ccccc2)N3)C1 (configuration not stated)	eIF4H FP inh 63, PABP FP inh active
NC(=O)c1sc2nc3c(c(-c4ccco4)c2c1N)CCC3	eIF4H FP inh 97.0, PABP FP inh active
CCc1cc[n+](-c2nc3ccccc3nc2[N-]S(=O)(=O)c2ccc(Br)s2)cc1	EBV gp42 inh 58, eIF4H FP inh inconclusive
O=C(Cn1cnc2scc(-c3cccc([N+](=O)[O-])c3)c2c1=O)NCc1ccco1	EBV gp42 inh 66
COc1ccc(OC)c(NC(=O)C2=C(C)NC(=O)NC2c2cccs2)c1 (configuration not stated)	none
O=C(O)c1ccccc1C(=O)Nc1cccc([N+](=O)[O-])c1	none
C=CCSC1=N/C(=C\c2sccc2C)C(=O)S1	none
CCC(C)c1ccc(NC(=O)COc2c(F)c(F)c(C(F)(F)F)c(F)c2F)cc1 (configuration not stated)	eIF4H FP inh active, PABP FP inh active
Cc1ccc2oc(-c3cccc(NC(=O)c4ccc(Br)o4)c3)nc2c1	none
Cc1csc(=O)n1CCC(=O)OCC(=O)NNC(=O)c1ccc(Cl)cc1	PABP1 MLLE inh 45 (no result: EBV gp42 inh, eIF4H FP inh, PABP FP inh, eIF4E-4G inh)
O=c1/c(=C/c2ccco2)sc2n1CN(c1cccc(Br)c1)CN=2	eIF4H FP inh 51, PABP FP inh active
C/C=C\C=C/C(=O)Nc1cccc(C2=NOC3(C2)C[C@H](C(N)=O)N(C(=O)Cc2ccc([N+](=O)[O-])cc2)C3)c1 (some centres not stated)	none
O=c1c2ccccc2nc2n1CCc1ccc(Br)cc1-2	none (no result: EBV gp42 inh, eIF4H FP inh, PABP FP inh, eIF4E-4G inh)
O=C(O)c1cccc(-n2cccc2/C=C2\NC(=O)N(Cc3ccc(F)cc3)C2=O)c1	PABP FP inh active
COc1ccc(OCc2nn3c(-c4ccco4)nnc3s2)cc1	none
Oc1ccc(/C=N/NC(=S)Nc2cccnc2)cc1	PABP1 MLLE inh 38
Cc1cc(O)c(NC(=O)c2cccc([N+](=O)[O-])c2)cc1C	none
CC(=O)c1c(N2CCOCC2)nc(=S)n(-c2ccccc2)c1C	PABP1 MLLE inh 45
Cc1cc2cc(CNC(=O)c3ccc(Br)o3)ccc2n1C	PABP1 MLLE inh 62.3
Cc1csc(SCC(=O)NC2CCC(C)CC2)n1 (configuration not stated)	none (no result: EBV gp42 inh, eIF4H FP inh, PABP FP inh, eIF4E-4G inh)
N#Cc1c(C#N)c(O)c2ccccc2c1O	EBV gp42 inh 68
CCN(CC(=O)Nc1c(F)cccc1F)C(=O)c1cc(-c2cccs2)nn1-c1ccccc1	none (no result: EBV gp42 inh, eIF4H FP inh, PABP FP inh, eIF4E-4G inh)
Cc1[nH]c2ccccc2c1/C=C(\C#N)C(=O)NC1CC1	none (no result: EBV gp42 inh, eIF4E-4G inh)
[O-]/[N+](=C/c1ccc(F)cc1)c1ccc(Cl)cc1	PABP1 MLLE inh 42
O=C1CCN2C=Nc3cccc4ccc1c2c34	EBV gp42 inh 137, eIF4H FP inh inconclusive, PABP FP inh inconclusive
CCOc1ccc(-c2c(C#N)c(N)nc3sc(C(=O)c4ccccc4)c(N)c23)cc1	EBV gp42 inh 70
Cc1ccc(OCC(=O)NC(=S)Nc2cccc(NC(=O)c3ccc(Cl)cc3Cl)c2)cc1	none
O=C(Nc1ccc(-n2cnnn2)cc1)C1CCC1	EBV gp42 inh 89 (no result: eIF4E-4G inh)
O=c1c2ccccc2nc(/C=C/c2cccnc2)n1CCc1ccccc1	none
O=C(ONc1ccc(N=NC(=O)c2ccccc2O)cc1)c1ccccc1	EBV gp42 inh 89
Cn1cnnc1SCC(=O)Nc1sc2c(c1C(N)=O)CCC2	EBV gp42 inh 65.4, eIF4H FP inh 76.1, PABP FP inh active
O=C(CCC(=O)N1CCN(S(=O)(=O)c2ccccc2Cl)CC1)c1ccccc1	none (no result: EBV gp42 inh, eIF4H FP inh, PABP FP inh, eIF4E-4G inh)
COC(=O)c1cc2c(-c3ccccc3)c(C)c3ccccn3c-2c1C(=O)OC	EBV gp42 inh 65
COc1cccc(C(=O)C2CCCN(Cc3cccn3-c3cccnc3)C2)c1 (configuration not stated)	PABP FP inh active
COc1ccc(C(=O)OCC(=O)Nc2ccc(F)cc2F)cc1OC	none
COc1ccc(CNC(=O)CC2C[C@H](C(=O)N3CCCCC3)[C@@]3(C)c4[nH]c5ccccc5c4CCN3C2=O)cc1OC (some centres not stated)	none (no result: EBV gp42 inh, eIF4H FP inh, PABP FP inh, eIF4E-4G inh)
CCOCCCNc1nc2c(C)cccn2c(=O)c1/C=C1\SC(=S)N(C(C)CC)C1=O (configuration not stated)	EBV gp42 inh 132.8, eIF4H FP inh inconclusive, PABP FP inh inconclusive
COc1ccc(C2=CC3=C(Br)C(=O)C(C)(O)C(=O)C3=CO2)cc1 (configuration not stated)	PABP FP inh active
N#CCSc1ccc2nc(-c3ccccc3)cn2n1	none (no result: EBV gp42 inh, eIF4E-4G inh)
O=C(CC(SCCO)c1ccc2c(c1)OCO2)c1cccs1 (configuration not stated)	PABP1 MLLE inh 43
CC(OC(=O)c1ccc(Cl)nc1)C(=O)Nc1ccc2c(c1)OCO2 (configuration not stated)	none (no result: EBV gp42 inh, eIF4H FP inh, PABP FP inh, eIF4E-4G inh)
CCN1C/C(=C\c2cccc(C)c2)c2nc3ccccc3c(C(=O)O)c2C1	eIF4H FP inh inconclusive, PABP FP inh active (no result: PABP1 MLLE inh)
O=C1Nc2ccccc2/C1=C/c1cnc(-c2ccccc2)[nH]1	EBV gp42 inh 59, eIF4H FP inh inconclusive, PABP FP inh inconclusive
Cc1cc(C(C)(C)C)cc(C)c1C[n+]1ccc2ccccc2c1	none (no result: EBV gp42 inh, eIF4E-4G inh)
COC(=O)Cc1c(C(=O)OC)nnn1-c1cccc(C(F)(F)F)c1	none
COc1ccccc1C(=O)CN1C(=O)NC2(CCc3ccccc32)C1=O (configuration not stated)	none (no result: EBV gp42 inh, eIF4H FP inh, PABP FP inh, eIF4E-4G inh)
C=CCn1c(NC(=O)c2ccco2)c(S(=O)(=O)c2ccccc2)c2nc3ccccc3nc21	eIF4H FP inh 62, PABP FP inh active (no result: PABP1 MLLE inh, EBV gp42 inh, eIF4E-4G inh)
CCOC(=O)C(C(=O)OCC)c1cc(Br)c2noc3c2c1C(=O)c1ccccc1-3	EBV gp42 inh 133.0, eIF4H FP inh inconclusive, PABP FP inh inconclusive
Cc1cc(CN2CCN(CC(=O)Nc3cc(Cl)ccc3-n3cncn3)CC2)no1	none (no result: EBV gp42 inh, eIF4H FP inh, PABP FP inh, eIF4E-4G inh)
CN(Cc1ccc2c(c1)CCCN2C)C(=O)[C@H]1O[C@@H](n2ccc(=O)[nH]c2=O)[C@H](O)[C@@H]1O	PABP1 MLLE inh 47 (no result: EBV gp42 inh, eIF4H FP inh, PABP FP inh, eIF4E-4G inh)
COc1ccc(/C=C/C(=O)OCC(=O)NC2CCCC2)cc1	none (no result: EBV gp42 inh, eIF4H FP inh, PABP FP inh, eIF4E-4G inh)
CSc1ccc(OC2(C)CCN(Cc3ccc(-c4ccccn4)cc3)C2)cc1 (configuration not stated)	none (no result: EBV gp42 inh, eIF4H FP inh, PABP FP inh, eIF4E-4G inh)
C/C(CC(=O)Nc1ccc(N(C)C)cc1)=N\NC(=O)c1ccccc1O	none (no result: EBV gp42 inh, eIF4E-4G inh)
Cc1cc[n+](-c2nc3ccccc3nc2C(=C=[N-])C#N)cc1	eIF4H FP inh 70, PABP FP inh active
O=C1CN(C(=O)COC(=O)c2cc(S(=O)(=O)N3CCOCC3)ccc2Cl)c2ccccc2N1	none
CN(c1ncc(C(F)(F)F)cc1Cl)N1C(=O)c2cccc(N)c2C1=O	EBV gp42 inh 57.3
COC(=O)C1=C(NC(=O)c2ccc(C)c(C)c2)CCS1	PABP1 MLLE inh 39
NC(=O)c1ccc(N2CCN(S(=O)(=O)c3ccccc3)CC2)c([N+](=O)[O-])c1	none
O=C1C(c2cc(=O)c3ccccc3[nH]2)=C(O)c2ccccc21	none
O=C1Nc2ccccc2/C1=C/c1cccnc1	none
CCCc1nc2ccc(Cl)cn2c1Cc1ccc(C)cc1	none (no result: EBV gp42 inh, eIF4H FP inh, PABP FP inh, eIF4E-4G inh)
CCOCC(=O)Nc1nnc(COc2ccc(Cl)cc2)s1	PABP1 MLLE inh 37
